Measured values as given in the supplement of paper PMC4466140.

molecular target: ScBbc1; assay: SPOT peptide array binding signal intensity (averaged, normalized) (arbitrary units (background-subtracted, floor 0; scale differs between SH3 domains)); higher = stronger binding of the SH3 domain to the peptide
Description: (§1)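 GST-tagged SH3 domains from S. cerevisiae (Sc), A. gossypii (Ag), C. albicans (Ca) and S. pombe (Sp) were incubated at 10 ug/ml overnight at 4 C on cellulose SPOT membranes carrying 292 synthetic 15-mer peptides mined from the S. cerevisiae proteome (cysteines replaced by serines). Binding was detected with anti-GST antibody, HRP secondary and chemiluminescence, quantified with Genespotter, and reported as normalized spot intensities averaged over biological replicates.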

| Binder | SPOT peptide array binding signal intensity |
| --- | --- |
| RLPAPPPPPRRGPAP | 198 |

molecular target: ScBem1-D1; assay: as above
Description: as §1

| Binder | SPOT peptide array binding signal intensity |
| --- | --- |
| RLPAPPPPPRRGPAP | 3.5 |

molecular target: ScBzz1-D1; assay: as above
Description: as §1

| Binder | SPOT peptide array binding signal intensity |
| --- | --- |
| RLPAPPPPPRRGPAP | 222 |

molecular target: ScBzz1-D2; assay: as above
Description: as §1

| Binder | SPOT peptide array binding signal intensity |
| --- | --- |
| RLPAPPPPPRRGPAP | 47.5 |

molecular target: ScCyk3; assay: as above
Description: as §1

| Binder | SPOT peptide array binding signal intensity |
| --- | --- |
| RLPAPPPPPRRGPAP | 5 |

molecular target: ScFus1; assay: as above
Description: as §1

| Binder | SPOT peptide array binding signal intensity |
| --- | --- |
| RLPAPPPPPRRGPAP | ≤ 0 |

molecular target: ScHof1; assay: as above
Description: as §1

| Binder | SPOT peptide array binding signal intensity |
| --- | --- |
| RLPAPPPPPRRGPAP | 175 |

molecular target: ScHse1; assay: as above
Description: as §1

| Binder | SPOT peptide array binding signal intensity |
| --- | --- |
| RLPAPPPPPRRGPAP | 173 |

molecular target: ScLsb1; assay: as above
Description: as §1

| Binder | SPOT peptide array binding signal intensity |
| --- | --- |
| RLPAPPPPPRRGPAP | 27.2 |

molecular target: ScLsb2; assay: as above
Description: as §1

| Binder | SPOT peptide array binding signal intensity |
| --- | --- |
| RLPAPPPPPRRGPAP | 5.5 |

molecular target: ScLsb3; assay: as above
Description: as §1

| Binder | SPOT peptide array binding signal intensity |
| --- | --- |
| RLPAPPPPPRRGPAP | 832 |

molecular target: ScLsb4; assay: as above
Description: as §1

| Binder | SPOT peptide array binding signal intensity |
| --- | --- |
| RLPAPPPPPRRGPAP | 413 |

molecular target: ScMyo3; assay: as above
Description: as §1

| Binder | SPOT peptide array binding signal intensity |
| --- | --- |
| RLPAPPPPPRRGPAP | 881 |

molecular target: ScMyo5; assay: as above
Description: as §1

| Binder | SPOT peptide array binding signal intensity |
| --- | --- |
| RLPAPPPPPRRGPAP | 795 |

molecular target: ScNbp2; assay: as above
Description: as §1

| Binder | SPOT peptide array binding signal intensity |
| --- | --- |
| RLPAPPPPPRRGPAP | 30.5 |

molecular target: ScPex13; assay: as above
Description: as §1

| Binder | SPOT peptide array binding signal intensity |
| --- | --- |
| RLPAPPPPPRRGPAP | 502 |

molecular target: ScRvs167; assay: as above
Description: as §1

| Binder | SPOT peptide array binding signal intensity |
| --- | --- |
| RLPAPPPPPRRGPAP | 795 |

molecular target: ScSho1; assay: as above
Description: as §1

| Binder | SPOT peptide array binding signal intensity |
| --- | --- |
| RLPAPPPPPRRGPAP | 188 |

molecular target: ScSla1-D1-D2; assay: as above
Description: as §1

| Binder | SPOT peptide array binding signal intensity |
| --- | --- |
| RLPAPPPPPRRGPAP | 3480 |

molecular target: ScSla1-D3; assay: as above
Description: as §1

| Binder | SPOT peptide array binding signal intensity |
| --- | --- |
| RLPAPPPPPRRGPAP | 3.5 |

molecular target: SpAbp1-D1; assay: as above
Description: as §1

| Binder | SPOT peptide array binding signal intensity |
| --- | --- |
| RLPAPPPPPRRGPAP | 69 |

molecular target: SpBbc1; assay: as above
Description: as §1

| Binder | SPOT peptide array binding signal intensity |
| --- | --- |
| RLPAPPPPPRRGPAP | 20 |

molecular target: SpBzz1-D1; assay: as above
Description: as §1

| Binder | SPOT peptide array binding signal intensity |
| --- | --- |
| RLPAPPPPPRRGPAP | 4030 |

molecular target: SpBzz1-D2; assay: as above
Description: as §1

| Binder | SPOT peptide array binding signal intensity |
| --- | --- |
| RLPAPPPPPRRGPAP | 64.8 |

molecular target: SpCyk3; assay: as above
Description: as §1

| Binder | SPOT peptide array binding signal intensity |
| --- | --- |
| RLPAPPPPPRRGPAP | 57 |

molecular target: SpHof1; assay: as above
Description: as §1

| Binder | SPOT peptide array binding signal intensity |
| --- | --- |
| RLPAPPPPPRRGPAP | 115 |

molecular target: SpHof1-2; assay: as above
Description: as §1

| Binder | SPOT peptide array binding signal intensity |
| --- | --- |
| RLPAPPPPPRRGPAP | 166 |

molecular target: SpHof1-3; assay: as above
Description: as §1

| Binder | SPOT peptide array binding signal intensity |
| --- | --- |
| RLPAPPPPPRRGPAP | 1070 |

molecular target: SpHse1; assay: as above
Description: as §1

| Binder | SPOT peptide array binding signal intensity |
| --- | --- |
| RLPAPPPPPRRGPAP | 2.25 |

molecular target: SpLsb1; assay: as above
Description: as §1

| Binder | SPOT peptide array binding signal intensity |
| --- | --- |
| RLPAPPPPPRRGPAP | 12.2 |

molecular target: SpLsb4; assay: as above
Description: as §1

| Binder | SPOT peptide array binding signal intensity |
| --- | --- |
| RLPAPPPPPRRGPAP | 1800 |

molecular target: SpMyo1; assay: as above
Description: as §1

| Binder | SPOT peptide array binding signal intensity |
| --- | --- |
| RLPAPPPPPRRGPAP | 510 |

molecular target: SpNbp2; assay: as above
Description: as §1

| Binder | SPOT peptide array binding signal intensity |
| --- | --- |
| RLPAPPPPPRRGPAP | 12 |

molecular target: SpPex13; assay: as above
Description: as §1

| Binder | SPOT peptide array binding signal intensity |
| --- | --- |
| RLPAPPPPPRRGPAP | ≤ 0 |

molecular target: SpRvs167; assay: as above
Description: as §1

| Binder | SPOT peptide array binding signal intensity |
| --- | --- |
| RLPAPPPPPRRGPAP | 1170 |

molecular target: SpSla1-D1-D2; assay: as above
Description: as §1

| Binder | SPOT peptide array binding signal intensity |
| --- | --- |
| RLPAPPPPPRRGPAP | 339 |

molecular target: SpSla1-D3; assay: as above
Description: as §1

| Binder | SPOT peptide array binding signal intensity |
| --- | --- |
| RLPAPPPPPRRGPAP | ≤ 0 |
